Pf growth 48h – P. falciparum growth inhibition at 48 hours (one generation) | P. falciparum luciferase growth in erythrocytes, 48 h | Potency, µM (top dose mostly 28.7 µM), most hits filed as inhibitors | 5.9% of 310,000 active
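Luciferase-expressing parasites in RBCs, 2% Hct / 0.1% parasitemia final; RPMI 1640 + 0.5% Albumax; 37 C, 5% CO2, one generation; luminescence read-out, lower signal = inhibition.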
CHX counter – counter-screen hit for Shiga toxin inhibitors, cycloheximide. cell reporter, cycloheximide protein synthesis inhibition counterscreen. max response, %. 12% of 300,000 active. AID 2314; in the data active = max response mostly above about 13%, no sharp cut-off; inactive = mostly below about 14%; also: read at 38.3 µM for the half of the compounds with a filed dose
LASV entry inh – inhibitors of Lassa virus binding or cell entry. Lassa virus pseudotype entry inhibition, cell reporter. Potency, µM (titrated, usually from 37.9 µM), most hits filed as inhibitors. 1.2% of 300,000 active; calls by dose curve; tested in HEK293 cells; also: nearly all actives have a fitted effect of over 50% in size
Shiga toxin inh – inhibitors of Shiga toxin in Vero cells. Vero cells, Shiga toxin protein synthesis inhibition reporter. inhibition, % at 38.7 µM. 9.2% of 290,000 active; in the data active = inhibition mostly above about 28%, no sharp cut-off; inactive = mostly below about 43%
MARV entry inh – inhibitors of Marburg virus binding or cell entry; Marburg virus pseudotyped entry inhibition, cell reporter; 1.8% of 300,000 active; AID 540276; Potency, µM (top dose mostly 37.8 µM), most hits filed as inhibitors; calls by dose curve; tested in HEK293 cells
Pf growth 96h – inhibits malaria parasite growth, 96 h. P. falciparum luciferase reporter growth, 96 h. 6.9% of 320,000 active. AID 504834. Potency, µM (series often up to 28.7 µM), usual class: inhibitors
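Delayed-death screen, second-generation endpoint: infected erythrocytes, 2% hematocrit, 0.05% parasitemia final; 96 hours at 37 C, 5% CO2; luciferase detection reagent; luminescence decrease equals reduced growth.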
Of the large screens only hits and unclear results are named; the others gave an inactive call. Sampled rows, rich in hits. Any-hit rate of the full collection: about 19%. Unless noted, calls follow the shape of the dose curve; as a rule, active = well fitted inhibition curve with a large enough effect; inconclusive = small, poorly fitted or top-dose-only effect, or another doubt; inactive = no such curve, though single readings can be large or run the other way.

CN(C)CCSc1nnc(-c2ccccc2)o1	CHX counter 39, Shiga toxin inh 57, Pf growth 96h inconclusive
CCc1ccc(C2=NN(S(C)(=O)=O)C(c3cccs3)C2)cc1 (configuration not stated)	CHX counter 64.9, LASV entry inh inconclusive, Shiga toxin inh 87.6, MARV entry inh inconclusive, Pf growth 96h 0.294µM (no result: Pf growth 48h)
CCOc1ccc2nc(NC(=O)CSc3nc4c(c(=O)n(C)c(=O)n4C)n3C(C)C)sc2c1	MARV entry inh inconclusive, Pf growth 96h 12µM
COc1ccccc1NS(=O)(=O)c1cc(C(=O)N2CC(C)CC(C)C2)ccc1C (configuration not stated)	MARV entry inh 8.2µM, Pf growth 96h inconclusive (no result: Pf growth 48h)
CCCCCSc1nnc(-c2ccc(Br)cc2)o1	none (no result: Pf growth 48h, CHX counter, Shiga toxin inh, MARV entry inh, Pf growth 96h)
COc1cc(/C=C/C(=O)OCC(=O)Nc2cc(S(=O)(=O)N(C)C)ccc2Cl)ccc1O	none
CC[n+]1c(/C=C/Nc2ccccc2)sc2ccccc21	Pf growth 48h inconclusive, MARV entry inh inconclusive
CCN(CC(=O)N1CCCC1)S(=O)(=O)c1cc(C)ccc1OC	none
COc1ccc(C(=O)OCC(=O)c2ccc(S(=O)(=O)N3CCCCC3)cc2)c(OC)c1	Pf growth 48h inconclusive, MARV entry inh inconclusive, Pf growth 96h inconclusive (no result: CHX counter, Shiga toxin inh)
Cc1cc(C)c2cc(CN(CCN3CCCC3)C(=O)Nc3ccc(F)cc3)c(=O)[nH]c2c1	Pf growth 48h inconclusive, LASV entry inh inconclusive, MARV entry inh 4µM, Pf growth 96h inconclusive
Cc1ccc(/C=C/C(=O)c2ccccc2O)cc1	CHX counter 39.7, Shiga toxin inh 87.7, MARV entry inh inconclusive
O=C(CCC(=O)Nc1ccc(F)cc1)N/N=C/c1ccc(Br)cc1	Pf growth 96h 3.7µM
Cn1c(=O)n(C)c2cc(/C=N/n3cnnc3)ccc21	Pf growth 96h 5.9µM
Cc1ccc(C(=O)NCCCC(=O)O)o1	Pf growth 96h inconclusive
CCCN(CCC)C(=O)Cn1c(=O)n(CCC(=O)NCCc2ccccc2)c(=O)c2ccccc21	LASV entry inh inconclusive, Pf growth 96h 9.28µM (no result: Pf growth 48h)
C/C(=N\NC(=S)Nc1c(C)cccc1C)c1cc2ccccc2o1	Pf growth 48h inconclusive, LASV entry inh inconclusive, MARV entry inh inconclusive, Pf growth 96h 12µM
FC(F)(F)c1nnc2c(Sc3ccccn3)nc3ccccc3n12	Pf growth 48h 9.3µM, CHX counter 23, Shiga toxin inh 111
OC(COc1ccccc1)CN1CCCCC1 (configuration not stated)	none (no result: Pf growth 48h, CHX counter, Shiga toxin inh, Pf growth 96h)
C=CCn1c(O)c(C(CC)=NCc2ccc3c(c2)OCO3)c(=O)[nH]c1=O	LASV entry inh inconclusive, Pf growth 96h inconclusive
c1cnc(N2CCSCC2)nc1	none
CC(=O)C(Cc1ccccc1)NC(=O)COC(=O)c1ccc(-n2cnnn2)cc1 (configuration not stated)	none (no result: Pf growth 48h, CHX counter, Shiga toxin inh, Pf growth 96h)
Cc1ccc(Nc2nc(N)nc(CSC(=S)N3CCN(c4ccccc4)CC3)n2)cc1	Pf growth 96h inconclusive
N#C/C(=N\Nc1ccc(Cl)c(Cl)c1)C(=O)C1CC1	CHX counter 35, LASV entry inh inconclusive, MARV entry inh inconclusive
O=C(OCc1cc(=O)n2c(n1)sc1ccccc12)c1ccc(O)cc1	CHX counter 36, MARV entry inh inconclusive
COCCN(C(=O)COC(=O)CCc1nc2ccccc2s1)c1c(N)n(Cc2ccccc2)c(=O)[nH]c1=O	none
COc1ccc(/C=N/N=C(\N)c2nonc2N)cc1OC	CHX counter 31, Shiga toxin inh 108, MARV entry inh inconclusive, Pf growth 96h inconclusive
COc1ccc2c(c1)NP(=S)(c1ccccc1)N2C (configuration not stated)	none (no result: Pf growth 48h, CHX counter, Shiga toxin inh, Pf growth 96h)
CCC(c1nnnn1CCOC)N1CCN(c2cccc(C(F)(F)F)c2)CC1 (configuration not stated)	Pf growth 48h inconclusive, LASV entry inh inconclusive, MARV entry inh inconclusive, Pf growth 96h 2.3µM
Cc1cccc(CCNC(=O)CCNS(=O)(=O)c2cc(Br)cnc2N)c1	Pf growth 48h inconclusive, Pf growth 96h inconclusive (no result: LASV entry inh, MARV entry inh)
CC(=O)c1ccc(N2CCN(C(=O)c3nn(Cc4ccccc4)c(=O)c4ccccc34)CC2)cc1	Pf growth 48h 3.7µM, LASV entry inh 10µM, MARV entry inh inconclusive
COc1ccc(N=C(C)C2=C(O)c3ccccc3C2=O)cc1	CHX counter 58.1, LASV entry inh inconclusive, Shiga toxin inh 114.7, MARV entry inh inconclusive
CCOC(=O)C1CCN(C(=O)c2ccc(S(=O)(=O)Nc3ccccc3OC)cc2)CC1	Pf growth 48h inconclusive, Pf growth 96h 12µM (no result: CHX counter, LASV entry inh, Shiga toxin inh, MARV entry inh)
CCOc1ccccc1C(=O)Nc1ccc(S(=O)(=O)N(Cc2ccccc2)c2ccccc2)cc1	none (no result: Pf growth 48h, CHX counter, Shiga toxin inh, Pf growth 96h)
CN1C(=O)C(C)(C)c2cc(S(=O)(=O)N3CCC(C(=O)NCc4ccc(F)cc4)CC3)ccc21	Pf growth 48h inconclusive, Pf growth 96h 13µM (no result: LASV entry inh, MARV entry inh)
Cc1ccc(-n2nnnc2Sc2nc([N+](=O)[O-])nn2C)cc1	Pf growth 48h 4.1µM, LASV entry inh inconclusive, MARV entry inh inconclusive
CCOC(=O)C1CCCN(C2=C(NS(=O)(=O)c3ccc(Br)cc3)C(=O)c3ccccc3C2=O)C1 (configuration not stated)	Pf growth 48h 5.2µM, Pf growth 96h 2.9µM (no result: LASV entry inh, MARV entry inh)
COC(=O)CN(C#N)c1nc(NC(C)C)nc(OC)n1	Pf growth 96h inconclusive
CC(C)(C)c1ccc(CN2CCN([C@H](c3ccccc3)c3ccc(Cl)cc3)CC2)cc1	Pf growth 48h 16.9µM, Pf growth 96h 7.57µM (no result: CHX counter, LASV entry inh, Shiga toxin inh, MARV entry inh)
Cc1ccc(NC(=O)[C@@H](NC(=O)c2cccc(S(=O)(=O)N3CCOCC3)c2)C(C)C)cc1C	Pf growth 48h inconclusive, MARV entry inh inconclusive, Pf growth 96h inconclusive
Cc1ccc(C2=NN=C(NC(=O)C(F)(F)F)SC2)cc1	CHX counter 27, Shiga toxin inh 111, MARV entry inh inconclusive, Pf growth 96h inconclusive
CS(=O)(=O)N1CCc2cc(C(=O)N3CCCCC3)ccc21	none
Cc1oc2cc(O)ccc2c(=O)c1Oc1ccc2ccccc2c1	Shiga toxin inh 38
CN(CCCS(=O)(=O)[O-])c1ccc(/C=C/c2ccc3ccccc3[n+]2C)cc1	Pf growth 96h inconclusive (no result: LASV entry inh, MARV entry inh)
COc1ccc([C@]23Cc4ccccc4C(O2)c2c(cc(-c4ccccc4)oc2=O)O3)cc1	Pf growth 48h inconclusive, Pf growth 96h inconclusive (no result: LASV entry inh, MARV entry inh)
O=c1cc(CS(=O)(=O)c2ccccc2)nc(-c2ccncc2)[nH]1	Pf growth 48h 12µM, MARV entry inh inconclusive, Pf growth 96h inconclusive
O=C(CCn1cnc2ccccc21)N/N=C/C=C/c1ccccc1	Pf growth 48h inconclusive, MARV entry inh inconclusive, Pf growth 96h inconclusive
Cc1nn(-c2ccccc2)nc1C(N)=O	none
Cc1cccc(CC(=O)NCC2CCCCC2)c1	CHX counter 31, Shiga toxin inh 93, Pf growth 96h inconclusive (no result: LASV entry inh, MARV entry inh)

Bioassay records deposited in PubChem BioAssay by National Center for Advancing Translational Sciences (NCATS).
